Assay outcomes deposited in PubChem BioAssay by several laboratories.
Most compounds without a hit are left out; they make up all but 1.1% or so of the library.
NCOA1 inh = inhibitors of human steroid receptor coactivator 1 (SRC1). inhibition, % at 3.6 µM. Q15788. actives 0.12% (n = 360,000). AID 588354. HEK293 GAL4-SRC1 luciferase reporter, luminescence;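 active = inhibition above the campaign mean plus 3 SD, with each screening campaign given its own cutoff, cut at about 60% in these data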;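 note: 0% = DMSO treated cells and 100% = gossypol at 36 µM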
Gli-Sufu block = blocks Gli-Sufu signaling in a luciferase reporter; Sufu-KO-LIGHT fibroblasts, Gli luciferase reporter luminescence; inhibition, % at 5 µM; actives 0.74% (n = 340,000);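 active = inhibition above about 55%, limit read from the data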;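 note: 0% = DMSO-treated cells and 100% = wells with medium but no cells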
Shn3 inh set2 = inhibitors of Schnurri-3 3'UTR reporter in osteoblasts; Clone20 osteoblast Shn3 3'UTR firefly luciferase, 24 h; inhibition, % at 12.5 µM; actives 0.52% (n = 360,000); AID 588674;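 active = mean inhibition of at least 75% with every replicate also reaching 75%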;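 note: 0% = median of neutral control wells and 100% = pilot-screen positive control compound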
NCOA3 inh = inhibitors of human steroid receptor coactivator 3 (SRC3); Q9Y6Q9; HEK293 GAL4-SRC3 luciferase reporter, luminescence; inhibition, % at 3.6 µM; actives 0.17% (n = 360,000);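 active = inhibition above a per-campaign cutoff, the mean of all compounds plus 3 SD, cut at about 60% in these data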;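 note: 0% = DMSO-treated cells and 100% = gossypol-treated cells at 36 µM; higher means less SRC3-driven luciferase light from the GAL4 reporter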
LRH-1 inv ag = NR5A2 inverse agonism in reporter assay | HEK293T StAR-luciferase reporter, LRH-1 transfected, 24 h | AID 602396 | inhibition, % at 3.6 µM | actives 0.13% (n = 360,000) | O00482;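 active = inhibition above the mean inhibition of all tested compounds plus 3 SD, cut at about 73% in these data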;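 note: 0% = DMSO wells and 100% = reporter-only cells lacking LRH-1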
Target sequence (O00482 whole entry, looked up): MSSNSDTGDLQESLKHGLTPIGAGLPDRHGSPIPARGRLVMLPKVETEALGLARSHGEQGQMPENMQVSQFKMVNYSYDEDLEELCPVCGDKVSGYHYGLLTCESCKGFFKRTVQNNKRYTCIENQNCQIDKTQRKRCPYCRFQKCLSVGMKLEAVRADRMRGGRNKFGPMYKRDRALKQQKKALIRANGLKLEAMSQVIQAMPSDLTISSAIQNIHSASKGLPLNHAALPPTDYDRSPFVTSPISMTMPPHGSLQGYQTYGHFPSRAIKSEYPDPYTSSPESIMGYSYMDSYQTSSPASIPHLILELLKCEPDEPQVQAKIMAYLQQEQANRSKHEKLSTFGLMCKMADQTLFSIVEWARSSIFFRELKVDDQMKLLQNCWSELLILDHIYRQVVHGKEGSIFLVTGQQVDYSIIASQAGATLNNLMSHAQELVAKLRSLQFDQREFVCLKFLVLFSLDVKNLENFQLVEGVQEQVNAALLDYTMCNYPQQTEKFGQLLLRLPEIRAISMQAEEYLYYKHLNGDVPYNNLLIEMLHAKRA
SRC2 inh = human SRC2 (NCOA2) inhibition; Q15596; HEK293 GAL4-SRC2 luciferase reporter, luminescence; inhibition, % at 9 µM; actives 0.17% (n = 370,000); AID 651957;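 active = inhibition above the mean inhibition of all tested compounds plus 3 SD, set per campaign, cut at about 52% in these data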;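 note: 0% = DMSO treated cells and 100% = cells given Gossypol at 36 µM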
Gli-Sufu confirm = Gli-SUFU antagonism confirmation, single concentration; shares compounds with Gli-Sufu block; Sufu-KO-LIGHT cells, Gli luciferase reporter, luminescence; inhibition, % at 5 µM; actives 40% (n = 2,500);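 active = mean inhibition at 5 µM reaching about 45%, limit read from the data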;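 note: plate controls were DMSO-treated cells for no effect and wells lacking cells for full effect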
SufuKO cytotox = cytotoxic in Gli-SUFU antagonist counter-screen. AID 651994. actives 32% (n = 2,500). cytotoxicity, % at 5 µM. Sufu-KO-LIGHT cells cytotoxicity, ATP luminescence. shares compounds with Gli-Sufu block;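 active = mean cytotoxicity at 5 µM above about 25%, limit read from the data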;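 note: cells exposed to compound overnight for roughly 16 to 18 hours; plate controls were DMSO wells with cells for no effect and medium without cells for full effect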
Wnt3a counter = Wnt3a reporter inhibition counter-screen | shares compounds with Gli-Sufu block | Wnt-LIGHT cells, Wnt3a-driven luciferase reporter, luminescence | inhibition, % at 6.25 µM | actives 20% (n = 2,500) | AID 651995;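 active = mean inhibition above about 25%, limit read from the data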
The depositor's hits bear a star; / = not tested or not shown.

SMILES	NCOA1 inh	Gli-Sufu block	Shn3 inh set2	NCOA3 inh	LRH-1 inv ag	SRC2 inh	Gli-Sufu confirm	SufuKO cytotox	Wnt3a counter
Cc1onc(-c2ccccc2)c1C(=O)NC(=S)NNC(=O)c1ccc(O)cc1	2	3	41	-1	-18	4	/	/	/
CN(C)/C=C1\Oc2ccc3ccccc3c2C1=O	-81	-61	27	-70	4	-26	/	/	/
COCCNc1nc2c(c(=O)n(C)c(=O)n2C)n1Cc1cccc(C)c1	2	61*	62	-8	11	27	63*	25*	24
CCCC[C@H]1C2CC(OC(=O)Nc3cccc(Br)c3)C(C2)[C@H]2CCCCN21 (stereo partly specified)	/	/	/	/	/	19	/	/	/
Cc1csc(SCC(=O)Nc2ccccc2)n1	-19	-12	-22	-27	-8	-11	/	/	/
Cc1ccccc1CN1CCCCC(NC(=O)c2ccc(N(C)C)cc2)C1=O (stereo unspecified)	/	/	/	/	/	-14	/	/	/
CCCc1nc(SCC(=O)Nc2nnc(CC)s2)c2c(=O)n(C)c(=O)n(C)c2n1	5	66*	51	-9	-3	19	50*	23	6
COc1ccc(-c2nn(-c3ccccc3)cc2C=O)cc1[N+](=O)[O-]	-3	55*	-5	-9	-26	-5	14	33*	9
COC(=O)c1cc(-c2ccc(F)c(Cl)c2)c(=O)n2c1CCC2	/	/	/	/	/	7	/	/	/
O=C(NC1CCCCN(Cc2ccc(Cl)cc2)C1=O)c1ccc(-c2ccccc2)cc1 (stereo unspecified)	/	/	/	/	/	2	/	/	/
Cn1c(=O)c2ccccc2n(Cc2cccc(F)c2)c1=O	10	54	13	-7	7	2	27	3	0
COCCCNC(=O)C[C@H]1C[C@@]2(C(=O)OC)C(=C[C@H](C(C)C)O[C@@H]2C2CC2)N(Cc2ccc(Cl)cc2Cl)C1=O	/	/	/	/	/	10	/	/	/
CCCNC(=O)c1ccccc1NC(=O)c1ccc2c(=O)n3c(nc2c1)CCC3	-1	96*	-15	-15	0	-7	22	15	-1
CC[n+]1c(/C=C/c2ccc(OC)c(OC)c2)ccc2ccccc21	-101	-51	-108	-94	-131	-124	/	/	/
COc1ccc(CN(C)Cc2nc(Cc3cccc(F)c3)no2)c2cccnc12	19	63*	85	28	32	23	54*	18	27*
COc1ccc2c(c1)CNC2CS(=O)(=O)NCC(C)C (stereo unspecified)	/	/	/	/	/	-3	/	/	/
CC(CC(=O)N1CCN(c2cccc(Cl)c2)CC1)S(=O)(=O)c1ccc2c(c1)NC(=O)CO2 (stereo unspecified)	9	59*	89*	0	17	-21	51*	20	0
O=C(C[C@@H]1C/C=C\C[C@H](NC(=O)OCC2c3ccccc3-c3ccccc32)C(=O)O[C@H](c2ccccc2)CNC1=O)NCCO	11	54	33	7	-12	-25	59*	34*	-71
O=C(c1ccc(=O)[nH]n1)N1CCN(S(=O)(=O)c2cccc(F)c2)CC1	1	-17	-8	-1	-27	-20	/	/	/
Cc1c(C(=O)N2CCN(c3ccccc3)CC2)oc2c1C(=O)CC(C)(C)C2	13	8	6	0	9	5	/	/	/
Cc1ccc(CS(=O)(=O)CCC(=O)NCc2ccccc2Cl)cc1	7	53	0	13	-11	12	8	22	-16
Cc1cc(C)nc(/N=C(\N)Nc2ccc(CC(=O)OC(C)C)cc2)n1	31	65*	66	19	30	5	48*	38*	-4
COC(=O)[C@]12C[C@H](CC(=O)NCCCCc3ccccc3)C(=O)N(CCc3ccc(OC)c(OC)c3)C1=C[C@H](C(C)(C)C)O[C@@H]2C	/	/	/	/	/	4	/	/	/
COC(=O)c1ccc(/C=C/C(=O)c2ccc(OC)c(OC)c2)cc1	-12	1	33	3	12	/	/	/	/
